Laboratory results published in PubChem BioAssay (Tox21).
Results filed as inconclusive are left out. A call without a number means that no potency is given here. A number with no mark means an inactive call. Calls of active or inactive are those of the source. The call rests on the fitted dose curve; in most records, active means well fitted cell-killing curve with a large enough effect in the repeat runs; inconclusive means weak or mixed curves, or effect the other way; inactive means flat fitted curve, though single readings scatter.

Columns and labels:
[1] = cAMP Responsive Elements (CRE) small molecule antagonists, cell-based qHTS assay: qHTS cell viability counter screen (AID 2060913); further: nearly all actives have a fitted effect of over 40% in size; further: potency means the concentration at half of the fitted maximal effect
Summary of the method: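 CRE-bla HEK293T cells (2,000/well, 18 h) given compound plus NKH477 0.25 uM final for 3 h at 37C; viability counter-screen by CellTiter-Glo luminescence in same wells after 30 min.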

[2] = cAMP Responsive Elements (CRE) small molecule agonists, cell-based qHTS assay: qHTS cell viability counter screen (AID 2060914); further: nearly all actives have a fitted effect of over 50% in size
Summary of the method: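 Luminescence read-out (CellTiter-Glo, 30 min RT) of ATP-based viability in CRE-bla HEK 293T cells, run in the same wells as the β-lactamase reporter assay after 3 h compound treatment at 37 °C.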

SMILES | Potency [1] | Potency [2] | viability change, negative = cytotoxic [1] | activity change, negative = cytotoxicity [2]
CC(C)CCCCOC(=O)c1ccccc1C(=O)OCCCCC(C)C | inactive | inactive |  | 
C[C@@H]1C[C@H]2[C@@H]3CCC4=CC(=O)C=C[C@]4(C)[C@@]3(F)[C@@H](O)C[C@]2(C)[C@@]1(O)C(=O)CO | inactive | inactive |  | 
C=CCOCC(CO)(COCC=C)COCC=C | inactive | inactive |  | 
Cc1cccc(S(=O)(=O)O)c1C | inactive | inactive |  | 
C/C(C=O)=C\c1ccccc1 | inactive | inactive |  | 
C[n+]1ccn(CCO)c1 | inactive | inactive |  | 
CC(C)Nc1cccnc1N1CCN(C(=O)c2cc3cc(NS(C)(=O)=O)ccc3[nH]2)CC1 | inactive | inactive |  | 
COc1ccccc1N=Nc1c(S(=O)(=O)O)cc2cc(S(=O)(=O)O)cc(NC(C)=O)c2c1O | inactive | inactive |  | 
CCOc1ccc(N=Nc2ccc(/C=C/c3ccc(N=Nc4ccc(OCC)cc4)cc3S(=O)(=O)O)c(S(=O)(=O)O)c2)cc1 | inactive | inactive |  | 
CCCCCc1ccc(N)cc1 | inactive | inactive |  | 
O=C1NC(=O)[C@@]2(CCOc3ccc(F)cc32)N1 | inactive | inactive |  | 
CCCCC(CC)CO (centres undefined) | inactive | inactive |  | 
COC(=O)c1ccc(C=O)cc1 | inactive | inactive |  | 
O=C1c2cccc(O)c2C(=O)c2c(O)cccc21 | inactive | inactive |  | 
O=C(O)c1cc(=O)c2c(OCC(O)COc3cccc4oc(C(=O)O)cc(=O)c34)cccc2o1 | inactive | inactive |  | 
Cc1cc(O)c2c(c1)C(=O)c1cccc(O)c1C2=O | inactive | inactive |  | 
CC/C=C/CCCCCCCCCCOC(C)=O | inactive | inactive |  | 
CCCOc1ccc2c(c1)CC[C@@H]1[C@@H]2CC[C@]2(C)C(OC)CC[C@@H]12 (some centres undefined) | inactive | inactive |  | 
CC1(C)CC(OC(=O)CCCCCCCCC(=O)OC2CC(C)(C)NC(C)(C)C2)CC(C)(C)N1 |  |  | -1.62% [at 18.9 µM] | 1.68% [at 18.9 µM]
c1cnccn1 | inactive | inactive |  | 
NCCc1ccc(O)c(O)c1 | inactive | inactive |  | 
NCc1ccccc1 | inactive | inactive |  | 
O=C(/C=C/c1ccccc1)OCCCc1ccccc1 | inactive | inactive |  | 
O=C(CCCCCCCCC#CI)Oc1ccccc1 | inactive | inactive |  | 
Cc1cc(C)c(C)c(O)c1 | inactive | inactive |  | 
CC(C)(C)c1ccc(O)c(O)c1 | inactive | inactive |  | 

SMILES | Potency [1] | Potency [2] | viability change, negative = cytotoxic [1] | activity change, negative = cytotoxicity [2]
NC(=O)NC(=O)Cc1ccccc1 | inactive | inactive |  | 
Cc1ccc(N)nc1 | inactive | inactive |  | 
COc1ccc(-c2cc(=S)ss2)cc1 | inactive | inactive |  | 
C[N+]1(CC2COC(c3ccccc3)(C3CCCCC3)O2)CCCCC1 (centres undefined) | inactive | inactive |  | 
[O-][n+]1ccccc1SSc1cccc[n+]1[O-] | 0.461 µM (active) |  |  | -16.6% [at 18.9 µM]
CCCCCOc1ccc(C2SC(=O)NC2=O)cc1OCC (centres undefined) | inactive | inactive |  | 
Nc1c(NC/C=C\COc2cc(CN3CCCCC3)ccn2)c(=O)c1=O |  |  | -0.847% [at 18.9 µM] | 0.246% [at 18.9 µM]
CC(C)(C)CC(C)(C)N | inactive | inactive |  | 
C[C@H]1C[C@H]2[C@@H]3CCC4=CC(=O)C=C[C@]4(C)[C@@]3(Cl)[C@@H](O)C[C@]2(C)[C@@]1(O)C(=O)CO | inactive | inactive |  | 
CCCCCCCCCCCCCC=O |  |  | -4.53% [at 8.39 µM] | 15.9% [at 8.39 µM]
CN(C)CCN1CCOCC1 | inactive | inactive |  | 
CCCCCCCCCCCCCCCC(=O)OCC | inactive | inactive |  | 
CCCCCCCCCCCCCCCC(=O)OC/C=C(C)/C=C/C=C(C)/C=C/C1=C(C)CCCC1(C)C | inactive | inactive |  | 
CC(=O)O[C@H]1C[C@@H]2CC[C@@]1(C)C2(C)C | inactive | inactive |  | 
CCCCCC(=O)O | inactive | inactive |  | 
NC(=O)c1ccccc1Cl | inactive | inactive |  | 
CC(CC=O)CCCC(C)(C)O (centres undefined) | inactive | inactive |  | 
O=C(O)c1cccc([N+](=O)[O-])c1 | inactive | inactive |  | 
O=S(=O)(Oc1ccc(Cl)cc1Cl)c1ccccc1 | inactive | inactive |  | 
Cc1ccsc1C(=CCCN1CCC[C@@H](C(=O)O)C1)c1sccc1C | inactive | inactive |  | 
COC(=O)C(C)(C)C | inactive | inactive |  | 
CC1=NN(c2cc(S(=O)(=O)O)ccc2Cl)C(=O)C1N=Nc1ccccc1 (centres undefined) | inactive | inactive |  | 
CCCCCCCCN1CCCC1=O | inactive | inactive |  | 
Nc1c(Cl)cc(Cl)cc1[N+](=O)[O-] | inactive | inactive |  | 
C=CCS(=O)(=O)O | inactive | inactive |  | 
C[C@H]1C[C@H]2[C@@H]3CCC4=CC(=O)C=C[C@]4(C)[C@@]3(F)[C@@H](O)C[C@]2(C)[C@@]1(O)C(=O)COP(=O)(O)O | inactive | inactive |  | 

SMILES | Potency [1] | Potency [2] | viability change, negative = cytotoxic [1] | activity change, negative = cytotoxicity [2]
c1ccc(CN(Cc2ccccc2)Cc2ccccc2)cc1 | inactive | inactive |  | 
CNCCCCOc1ccccc1Cc1ccccc1 | inactive | inactive |  | 
O=C(Nc1ccc(C(=O)O)c(O)c1)c1ccccc1 | inactive | inactive |  | 
C1CSCCS1 | inactive | inactive |  | 
O=C(Cn1ccnc1[N+](=O)[O-])NCCO | inactive | inactive |  | 
COc1ccc(-c2cc(=O)c3c(O)cc(O[C@@H]4O[C@H](CO[C@@H]5O[C@@H](C)[C@H](O)[C@@H](O)[C@H]5O)[C@@H](O)[C@H](O)[C@H]4O)cc3o2)cc1O | inactive | inactive |  | 
O=C(CCCCC(=O)Nc1c(I)cc(I)c(C(=O)O)c1I)Nc1c(I)cc(I)c(C(=O)O)c1I | inactive | inactive |  | 
CO[Si](CCCNCCN)(OC)OC | inactive | inactive |  | 
Fc1ccc([C@@H]2CCNC[C@H]2COc2ccc3c(c2)OCO3)cc1 | inactive | inactive |  | 
COc1ccc(/C=N/NC(=O)c2ccncc2)cc1OC | inactive | inactive |  | 
CCCCN1C=CN(C)C1 |  |  | 7.21% [at 18.9 µM] | 2.49% [at 18.9 µM]
O=Cc1ccccc1[N+](=O)[O-] | inactive | inactive |  | 
CC(C)(c1cc(Br)c(O)c(Br)c1)c1cc(Br)c(O)c(Br)c1 | inactive | inactive |  | 
CCOCCC(=O)OCC | inactive | inactive |  | 
Cc1oncc1C(=O)Nc1ccc(C(F)(F)F)cc1 | inactive | inactive |  | 
CCOC(=O)C(=O)c1csc(NC=O)n1 | inactive | inactive |  | 
CC(C)CCOCCC(C)C | inactive | inactive |  | 
CCCC(=O)c1ccccc1 | inactive | inactive |  | 
Cc1ccccc1 | inactive | inactive |  | 
CC(C)C(O)(c1ccc(OC(F)(F)F)cc1)c1cncnc1 (centres undefined) | inactive | inactive |  | 
Clc1ccc2nsnc2c1NC1=NCCN1 | inactive | inactive |  | 
O=c1oc2c(O)c(O)cc3c(=O)oc4c(O)c(O)cc1c4c23 |  |  | 2.4% [at 18.9 µM] | -1.77% [at 18.9 µM]
Oc1ccc(-c2ccc(O)cc2)cc1 | inactive | inactive |  | 
NCCCCCCN | inactive | inactive |  | 
N#CCc1ccc(Cl)cc1Cl | inactive | inactive |  | 
